The list is not random: actives were taken first. Their share in the collection is about 7.8%.
VACV Venus inh – vaccinia inhibition (Venus reporter) | Vaccinia virus Venus reporter expression, fluorescence | hit rate 0.46% among 330,000 | Potency, µM (series often up to 36.5 µM), for inactives: at the top dose activity change, negative = inhibition, usual class: inhibitors; calls by dose curve; tested in A549 cells; further: potency means the concentration at half of the fitted maximal effect; nearly all actives have a fitted effect of over 30% in size
Lassa entry inh – blocks Lassa virus binding to or entry into cells; Lassa virus pseudotype entry inhibition, cell reporter; Potency, µM (highest dose often 37.9 µM), inactives show at the top dose activity change, negative = inhibition, actives largely listed as inhibitors; hit rate 1.2% among 300,000; calls by dose curve; tested in HEK293 cells; further: potency means the concentration at half of the fitted maximal effect; nearly all actives have a fitted effect of over 50% in size
MARV entry inh – blocks Marburg virus binding to or entry into cells; Potency, µM (titrated, usually from 37.8 µM), for inactives: at the top dose activity change, negative = inhibition, hits mostly inhibitors; AID 540276; hit rate 1.8% among 300,000; Marburg virus pseudotyped entry inhibition, cell reporter; calls by dose curve; tested in HEK293 cells; further: potency means the concentration at half of the fitted maximal effect
VACV mCherry inh – inhibitors of vaccinia virus infection (mCherry reporter signal); Vaccinia virus mCherry reporter infection, fluorescence; Potency, µM (series often up to 36.5 µM), for inactives: top-dose activity change, negative = inhibition, actives largely listed as inhibitors; hit rate 0.63% among 310,000; AID 720579; calls by dose curve; tested in A549 cells; further: potency means the concentration at half of the fitted maximal effect; nearly all actives have a fitted effect of over 35% in size
HCMV antiviral – inhibitors of human cytomegalovirus; activity change, negative = inhibition, % at 57.5 µM; HFF cells, HCMV-luciferase reporter, 72 h; hits give low values; hit rate 4.5% among 410,000; in the data active means activity change below about -60%; inconclusive means no clear call, values can overlap the other calls; inactive means above about -39%
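Two-dose cell screen: HFF monolayers treated with compounds and infected with luciferase-expressing HCMV at 1 PFU/cell, 72 h at 37C, then lysed for luciferase measurement.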
HCV inh – blocks hepatitis C virus. Huh7.5.1 HCVcc-Cre infection, luciferase reporter, 44 h. Potency, µM (top dose mostly 41.8 µM), without a hit: at the top dose activity change, negative = inhibition, most hits filed as inhibitors. hit rate 3.4% among 340,000. AID 651820; active means well fitted inhibition curve with a large enough effect; inconclusive means small, poorly fitted or top-dose-only effect, or another doubt; inactive means no such curve, though single readings can be large or run the other way; further: potency means the concentration at half of the fitted maximal effect
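HCVcc-Cre virus at an moi near 0.5 was added right after compound to cells cultured 4 h from seeding (1,000 cells/well). Luciferase activity was determined 44 h later, 15 min after substrate addition at RT.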
An asterisk follows results filed as active; i = inactive; u = inconclusive; x = not tested or not shown; ! = a repeat was not active; [ ] = dose if it differs, or a comment. On the % scale 0 is the no-effect control and ±100 the full control effect.

SMILES	VACV Venus inh	Lassa entry inh	MARV entry inh	VACV mCherry inh	HCMV antiviral	HCV inh
CCCc1cc(=O)n2[nH]cc(-c3ccc(Cl)cc3)c2n1	u	u	u	u	-96*	u
CC(=O)c1c(C)[nH]c(C(=O)OCC(=O)NCCc2ccc(Cl)cc2)c1C	-15%	u	u	x	10	11µM*
Cc1nnc(NC(=O)c2sc3ccccc3c2Cl)s1	-29%	12µM*	u	-5%	19	-9%
CCCCN(CC)CCNC(=O)c1cn(C)c(=O)c2c1c1ccccc1n2C	3%	u	-35%[46.1 µM]	-7%	-62*!	7%
CCN(c1ccccc1)S(=O)(=O)c1cccc(C(=O)NCC(c2ccco2)N2CCCCC2)c1 (stereo not given)	-24%	-28%	u	u	-71*	10µM*
N#Cc1c(Cl)nsc1NC(=O)c1ccccc1	x	x	x	x	-100*	14µM*
O=S(=O)(NCc1ccncc1)c1ccc(F)c(F)c1	-26%	x	x	u	u	x
CCOCC(=O)Nc1c(C(=O)Nc2ccc3c(c2)OCCO3)oc2ccccc12	-16%	u	u	u	-96*	u
Cc1ccc(CNC(=O)c2cc3c(=O)n4cccc(C)c4nc3s2)cc1	5%	-27%[46.1 µM]	8%[46.1 µM]	-6%	9	x
NC(=S)n1[nH]c(-c2ccc([N+](=O)[O-])cc2)c(N=Nc2ccccc2[N+](=O)[O-])c1=O	x	x	x	x	-39	-4%
COc1cc(CC(=O)OCC(=O)Nc2sccc2C(N)=O)cc(OC)c1OC	-12%	u	11µM*	i	-39	10µM*
Cc1cccc(N2CCN(C(=S)c3ccc([N+](=O)[O-])cc3)CC2)c1	-6%	-21%	-12%	i	-63*	10%
CCn1c(COc2ccc(=O)n(-c3ccccc3)n2)nnc1SCc1ccc(C)cc1	x	u	-10%	x	-14	9%
Cc1ccc(S(=O)(=O)Nc2cc(C(=O)NCCN(C)C)ccc2N2CCCC2)cc1	x	x	x	x	-22	10%
COC(=O)C1=C(C(=O)OC)[C@@H]2N(C)c3ccccc3[C@@]23CCC(=O)N(CC(C)C)C3=N1	x	x	8%[14.2 µM]	x	x	x
COc1ccc(N2CC(C(=O)Nc3ccc(NC(C)=O)cc3)CC2=O)cc1 (stereo not given)	-5%	2%[46.1 µM]	x	-11%	-5	x
N#Cc1sc2nc(C3CC3)cc(-c3ccccc3)c2c1N	-2%	-23%	-20%	-2%	u	u
Cc1cc(N2CCN(C)CC2)nc2ccc(NC(=O)Nc3ccccc3Br)cc12	-17%	u	x	-23%	-95*	x
COc1ccc(N(CC(=O)N/N=C/c2ccc(-c3ccc([N+](=O)[O-])cc3)o2)S(=O)(=O)c2ccc(C)cc2)cc1	-15%	-14%	u	-2%	-68*	u
COC(=O)c1nnn(CC(=O)Nc2cc(F)ccc2F)c1C(=O)OC	-2%	-1%[46.1 µM]	5%[46.1 µM]	1%	-109*	x
OC1(c2cccnc2)CCN(Cc2ccc3c(c2)CN(Cc2cccc(F)c2F)CCO3)CC1	-2%	x	x	-16%	x	x
CCN(CC)S(=O)(=O)c1ccc2c(c1)N(CC(=O)NCCCN1CCN(c3cc(Cl)ccc3C)CC1)C(=O)CO2	-17%	u	13µM*	-21%	-74*	x
CCCn1c(CN2CCN(C(=O)OCC)CC2)nc2cc([N+](=O)[O-])ccc21	-10%	u	u	-22%	-76*	u
CN(CCc1ccccc1)C(=O)c1ccc(NC(=O)Cc2ccc(NC(=O)C3CCN(C(=O)CCc4ccccc4)CC3)cc2)cc1	u	x	x	u	-88*	25µM*
CN(Cc1ccc(OCC(O)CN(C)Cc2ccccc2)cc1)Cc1nccn1C (stereo not given)	x	x	x	x	0	-9%
SMILES	VACV Venus inh	Lassa entry inh	MARV entry inh	VACV mCherry inh	HCMV antiviral	HCV inh
COc1cccc(Nc2nccc3[nH]c(-c4cccc(F)c4)cc23)c1	x	x	x	x	-21	x
COc1ccc(/C=N/NC(=O)c2ccc(CSc3nc(C)cc(C)n3)cc2)cc1O	-26%	-3%	-23%	-4%	-66*	u
CCOC(=O)c1c(CSc2ccccc2)n(C)c2cc(Br)c(OC)c(O)c12	x	x	x	x	-12	u
NCCCC[C@H]1CNC(=O)C(=O)N1CCCCC1CCCCC1	0%	x	x	-6%	-3	17%
Cc1ccc(C(=O)NCC(c2ccc3c(c2)OCO3)N2CCN(C)CC2)cc1C (stereo not given)	-12%	10%[46.1 µM]	x	-8%	-19	x
O=C(COc1ccc(Cl)cc1)Nc1ccc(N2CCN(C(=O)c3ccco3)CC2)cc1	u	u	u	-20%	-86*	10µM*
